Several values for one entry are separate records, joined by “and”; a condition that tells them apart may be missing. Equal entries are not always repeated. Results filed as inconclusive are left out. Unmarked numbers belong to inactive results. Activity calls are given as the source filed them. Calls follow the shape of the dose curve; as a rule, active = well fitted cell-killing curve with a large enough effect; inconclusive = small, poorly fitted or top-dose-only effect, or effect the other way; inactive = no such curve, though single readings can be large or run the other way.

This passage reports Potency results from PubChem BioAssay (NCATS).

Assay [1] can be described thus: Viability qHTS for spleen associated tyrosine kinase inhibitor (SYKi) naive MV4-11 cells (AID 1963823). Also: nearly all actives have a fitted effect of over 40% in size. Particulars: MV4-11 AML viability, CellTiter-Glo luminescence, 72 h; series mostly up to 45 µM. The method, boiled down:
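Compounds were dispensed acoustically onto plates, MV4-11 cells (SYKi-naive) added at 500 per well, and plates incubated 72 hr at 37 C. CellTiter-Glo was added and luminescence measured after 10 min.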
For orientation: In qHTS, concentration-response curves come from the screen itself.

Assay [2] can be described thus: Viability qHTS for spleen associated tyrosine kinase inhibitor (SYKi) drug resistant MV4-11 cells (AID 1963824). Also: nearly all actives have a fitted effect of over 35% in size. To be noted: SYKi-resistant MV4-11 viability, CellTiter-Glo, 72 h; series mostly up to 45 µM. The method, boiled down:
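SYK-inhibitor-resistant MV4-11 AML cells were seeded at 500 per well onto compound and cultured 72 hours (37 °C, 5% CO2). CellTiter-Glo was then added, and after 10 min at room temperature, luminescence gave viability.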
Potency is read from the fitted curve at half-maximal effect.

For `C=C1[C@H](OC(C)=O)[C@H]2[C@@H](OC(=O)c3ccccc3)[C@@H](C)C[C@]2(O)[C@@H](OC(C)=O)[C@H](C)/C=C/C(C)(C)C(=O)[C@H](OC(C)=O)[C@H]1OC(C)=O`, the Potency entry in assay [1] and in assay [2] was “inactive” in each case.
On to `CC1(C)C[C@H]2C=C(C=O)[C@]3(C(=O)O)C[C@]3(C)[C@H]2C1`, for which the Potency result in assay [1] and in assay [2] was “inactive” throughout.
Regarding `NC(=O)[C@H]1CCCCc2c1[nH]c1ccc(Cl)cc21`, the Potency result in assay [1] and in assay [2] was “inactive” throughout.
As to `O=C(/C=C/c1ccc(O)cc1)c1ccc(O)cc1O`, the Potency in assay [1] is 18.6 µM (active); in assay [2] it was 11.8 µM (active).
For the compound `C[C@@]12C[C@]3(O)O[C@H](O1)[C@]1(COC(=O)c4ccccc4)[C@H]3C[C@@]12O[C@@H]1O[C@H](COC(=O)c2ccccc2)[C@@H](O)[C@H](O)[C@H]1O`, the Potency entry in assay [1] and in assay [2] was “inactive” in each case.
Turning to `CC1=C2C=C(CO)C(CO)CCC2(C)CCC1=O` (stereo not drawn), the Potency entry in assay [1] and in assay [2] was “inactive” each time.
In the case of `Cc1c(NC(=O)c2cc3c(s2)CCCC3)cccc1-c1cn(C)c(=O)c(Nc2ccc(C3C(=O)N(C)CCN3C)cc2)n1` (stereo not drawn), the Potency in assay [1] was 20.6 µM (active) and 20.9 µM (active); in assay [2] it was 7.31 µM (active) and 16.6 µM (active).
For `O=C1NC(c2cccc([N+](=O)[O-])c2)=CCN1c1ccccc1O`, the Potency result in assay [1] and in assay [2] was “inactive” in each case.
Turning to `CC1=C2CC(=O)C(C)CC/C=C(\C)CC2(O)OC1=O` (stereo not drawn), the Potency result in assay [1] and in assay [2] was “inactive” in each case.
In the case of `CC1(C)CC[C@]2(C(=O)O[C@@H]3O[C@H](CO)[C@@H](O)[C@H](O)[C@H]3O)CC[C@]3(C)C(=CCC4[C@@]5(C)C[C@@H](O)[C@H](O)C(CO)(CO)C5CC[C@]43C)C2[C@@H]1O` (stereo partly drawn), the Potency entry in assay [1] and in assay [2] was “inactive” in each case.
Turning to `CC1CC(=O)[C@]2(O)C(C(=O)OCCc3ccc(O)cc3)=CO[C@@H](O[C@@H]3O[C@H](CO)[C@@H](O)[C@H](O)[C@H]3O)[C@H]12` (stereo partly drawn), the Potency result in assay [1] and in assay [2] was “inactive” throughout.
For `CC(C)(CC(=O)N1CCCC1)NCC(=O)N1C[C@@H](F)C[C@H]1C#N`, the Potency result in assay [1] and in assay [2] was “inactive” in each case.
For the compound `CCC/C=C1\OC(=O)C2=C1CCC(O)C2O` (stereo not drawn), the Potency entry in assay [1] and in assay [2] was “inactive” in each case.
For `C=C1C(O)CC2C(C(=O)O)=COC(O[C@@H]3O[C@H](COC(=O)/C=C/c4ccc(O)cc4)[C@@H](O)[C@H](O)[C@H]3O)C12` (stereo partly drawn), the Potency result in assay [1] and in assay [2] was “inactive” throughout.
As to `CC1=CC(=O)CC(C)(CO)C1(O)/C=C/C(C)O[C@@H]1O[C@H](CO)[C@@H](O)[C@H](O)[C@H]1O` (stereo partly drawn), the Potency entry in assay [1] and in assay [2] was “inactive” in each case.
`CCOCCn1nc(CC)c2nc(N3CCC(C(=O)O)CC3)nc(Nc3cc(C)ccn3)c21`: the Potency result in assay [1] and in assay [2] was “inactive” each time.
Regarding `COC(=O)C1=CO[C@@H](O[C@@H]2O[C@H](CO)[C@@H](O)[C@H](O)[C@H]2O)[C@@H]2[C@@](C)(O)[C@@H](OC(=O)/C=C/c3ccc(O)cc3)C[C@]12O`, the Potency result in assay [1] and in assay [2] was “inactive” each time.
For the compound `CCN(CC)CCCS(=O)(=O)N[C@H](CCc1ccccc1)c1nc(Cc2ccc(Br)cc2)no1`, the Potency in assay [1] and in assay [2] was 20.6 µM (active) throughout.
Turning to `COc1cc(O)c2c(c1)C1=CC(O)C(O)CC1(C)OC2=O` (stereo not drawn), the Potency result in assay [1] and in assay [2] was “inactive” in each case.
Consider `CC(C)[C@@H](C)/C=C/[C@@H](C)[C@H]1CC[C@H]2C3=CC=C4C[C@@H](O)CC[C@]4(C)[C@H]3CC[C@]12C`, for which the Potency result in assay [1] and in assay [2] was “inactive” throughout.
Take `C=CC(=O)Nc1cc(Nc2ncc(Cl)c(-c3c[nH]c4ccccc34)n2)c(OC)cc1N(C)CCN(C)C`: the Potency was 0.058 µM (active) in assay [1] and 0.0146 µM (active) in assay [2].
The like results for `Nc1n[nH]c(N)c1N=Nc1ccc(O)cc1` were, in that order, 9.2 µM (active) and 6.51 µM (active).
With `CCNC(=O)Nc1ccc(-c2nc3c(c(N4CCOC[C@H]4C)n2)CCN(C2COC2)C3)cc1`, the results for the Potency in assay [1] and in assay [2] were 0.461 µM (active) and 0.82 µM (active), respectively.
As for `OC[C@H]1O[C@@H](OCc2ccccc2)[C@H](O)[C@@H](O)[C@@H]1O`, the Potency result in assay [1] and in assay [2] was “inactive” in each case.
As for `C=C1C(=O)O[C@H]2[C@H]1[C@@H](OC(=O)/C(C)=C\C)C[C@]1(C)O[C@@H]1[C@H]1O[C@H]1C(=C)[C@H]2O`, the figures for the Potency in assay [1] and in assay [2] were 8.05 µM (active) and 3.6 µM (active), respectively.
The like results for `C=C1C[C@]23C[C@H]1CC[C@H]2[C@@]1(C)CCC[C@@]2(C)C(=O)O[C@@H]([C@@H]3O)[C@@H]12` were, in that order, “inactive” and 1.43 µM (active).
The corresponding values for `OCC1OC(Oc2cc(O)c3c(c2)OC(c2ccc(O)cc2)C(O)C3)C(O)C1O` (stereo not drawn) are “inactive” and “inactive”.
On to `CCOC(=O)c1cnn(-c2ccccc2)c1NC(=O)c1cc2nc(-c3ccco3)cc(C(F)(F)Cl)n2n1`, for which the Potency entry in assay [1] and in assay [2] was “inactive” in each case.
Regarding `C=C[C@H](/C=C\c1ccc(O)cc1)c1ccc(O)cc1`, the Potency in assay [1] and in assay [2] was 18.4 µM (active) each time.
